Bioassay records deposited in PubChem by National Center for Advancing Translational Sciences (NCATS).
An excerpt weighted towards active compounds, which were near 19% of everything screened.
IL1B secr inh: inhibitors of inflammasome signaling (IL-1 beta secretion); THP-1 LPS/ATP IL-1B secretion, AlphaLISA, 16 h; active compounds read low; activity change, % at 57.5 µM; 360,000 compounds, 4.7% hits; in the data active = activity change below about -50%; inconclusive = mostly about -30% to -49%
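THP-1 cells pretreated 1 hr with compounds (up to 57.5 uM final), then stimulated with LPS (250 ng/mL final) plus ATP (1.25 mM final); secreted IL-1B measured by AlphaLISA after 16 hr, decreased signal indicating inhibition.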
HT1080 IDH1KD tx: toxicity to HT-1080 IDH1 knockdown cells (counter line). AID 686971. 360,000 compounds, 2% hits. HT-1080 IDH1 knockdown viability, ATP luminescence, 48 h. Potency, µM (titrated, usually from 46.1 µM), usual class: cytotoxic
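After a 2 h attachment period, IDH1KD HT-1080 cells took pin-transferred compound for 48 h at 37 °C; ATP-based luminescence after 10 min room-temperature reagent incubation reported viability.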
TDP1 cell noCPT: qHTS for Inhibitors of human tyrosyl-DNA phosphodiesterase 1 (TDP1): qHTS in cells in absence of CPT | Potency, µM (titrated, usually from 46.2 µM), hits mostly inhibitors | DT40 Tdp1-/- hTDP1 cells, no CPT, ATP luminescence, 48 h | 420,000 compounds, 15% hits; also: nearly all actives have a fitted effect of over 55% in size
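Chicken DT40 Tdp1-/- cells stably complemented with human TDP1 were seeded at 400 cells/well with DMSO in place of 20 nM camptothecin. After compound pinning, cells grew at least 48 hr at 37 °C; viability read by CellTiter-Glo luminescence.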
DT40 TDP1 CPT: DT40-hTDP1 cell growth loss with CPT. chicken DT40 Tdp1-/-;hTDP1 cells + 20 nM CPT, ATP luminescence, 48 h. Potency, µM (series often up to 46.2 µM), most hits filed as inhibitors. 420,000 compounds, 12% hits; also: nearly all actives have a fitted effect of over 55% in size
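Cell growth measured by CellTiter-Glo luminescence after a minimum 48 h, 37 C compound exposure with 20 nM CPT in Tdp1-knockout DT40 cells stably expressing hTDP1, seeded 400/well; qHTS titration format.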
ELG1 repair inh: blocks ELG1-dependent DNA repair in HEK293T cells; Potency, µM (top dose mostly 46.1 µM), hits mostly inhibitors; HEK293T ELG1-luciferase reporter, luminescence, 16 h; DNA damage induced by 5-fluorouridine; 330,000 compounds, 2.3% hits; AID 504467; also: nearly all actives have a fitted effect of over 55% in size
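Quantitative HTS, concentration-response format. 2,000 cells/well co-treated with 5-fluorouridine and compound, 16 hr in 5% CO2 at 37 °C; ONE-Glo luminescence read after 30 min.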
HT1080-NT tox: kills 2HG-producing HT-1080-NT fibrosarcoma cells; AID 686970; HT-1080-NT fibrosarcoma viability, CellTiter-Glo ATP luminescence, 48 h; 360,000 compounds, 1.6% hits; Potency, µM (doses to about 46.1 µM), usual class: cytotoxic;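 also: NT is the 2HG producing partner of a matched IDH1 knockdown line; nearly all actives have a fitted effect of over 55% in size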
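Read-out is CellTiter-Glo luminescence after 10 minutes at room temperature, following 48 hours' compound treatment of HT-1080-NT cells (750 cells/well, RPMI, 5% FBS, 37 degrees C).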
ELG1 FLuc counter: luciferase inhibition in cell-free luciferin readout for ELG1 hits; shares compounds with ELG1 repair inh; cell-free firefly luciferase luminescence counter-screen, ViewLux; Potency, µM (titrated, usually from 46.1 µM), actives largely listed as inhibitors; 350 compounds, 3% hits; AID 624247
ELG1 Luc conf: human ELG1 repair inhibition, luciferase-tagged ELG1 confirmation; Potency, µM (series often up to 46.1 µM), usual class: inhibitors; 670 compounds, 68% hits; shares compounds with ELG1 repair inh; AID 624248; HEK293T ELG1-luciferase levels, luminescence; cells co-treated with 5-fluorouridine; also: nearly all actives have a fitted effect of over 55% in size
ELG1-Luc MMS: confirmation of human ELG1 repair inhibitors, MMS stimulated; Potency, µM (series often up to 46.1 µM), hits mostly inhibitors; HEK293T luciferase-tagged ELG1 level, MMS stimulated; AID 624249; 670 compounds, 53% hits; shares compounds with ELG1 repair inh; also: nearly all actives have a fitted effect of over 60% in size
ELG1 5FU viab: confirmation of ELG1 repair inhibitors: viability with 5FU; shares compounds with ELG1 repair inh; cell viability with 5-FU, ELG1-dependent repair; Potency, µM (titrated, usually from 46.1 µM), actives largely listed as cytotoxic; 670 tested, under 10 active;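 also: ELG1-luc HEK293T cells cotreated with 5-fluorouridine at 10 µM final; viability measured 16 h after compound addition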
ELG1 MMS cell: confirmation of ELG1 repair inhibitors: viability with MMS. AID 624251. shares compounds with ELG1 repair inh. Potency, µM (titrated, usually from 46.1 µM), most hits filed as cytotoxic. 670 compounds, 33% hits. Cell viability with MMS, ELG1-dependent DNA repair;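 also: ELG1-luc HEK293T cells co-treated with 10 µM MMS; viability read 16 h after compound addition; nearly all actives have a fitted effect of over 60% in size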
Cell viab unstim: affects unstimulated cell viability, ELG1 hit counter-screen; 900 compounds, 8% hits; cell viability counter-screen, unstimulated, luminescence; Potency, µM (top dose mostly 45.9 µM), actives largely listed as cytotoxic; shares compounds with ELG1 repair inh;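 also: compound exposure lasted 16 hours before reading; nearly all actives have a fitted effect of over 55% in size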
FLuc enzyme: counter-screen for ELG1 repair inhibitors: firefly luciferase inhibition | shares compounds with ELG1 repair inh | purified firefly luciferase, luminescence counter-screen | Potency, µM (highest dose often 57.5 µM), usual class: inhibitors | 350 compounds, 10% hits
Of the large screens only hits and unclear results are named; the others gave an inactive call (follow-up assays come after a bar, where shown). Unless noted, calls follow the shape of the dose curve; as a rule, active = well fitted curve in the direction sought with a large enough effect; inconclusive = small, poorly fitted or top-dose-only effect, or another doubt; inactive = no such curve, though single readings can be large; an effect the other way counts as inactive or inconclusive.

CSCCC(NS(=O)(=O)c1cccs1)C(=O)Nc1ccc(C)c(Cl)c1 (stereo not given)	none (no result: IL1B secr inh, HT1080 IDH1KD tx, ELG1 repair inh, HT1080-NT tox)
CCc1cccc(NC(=O)C2CCCN(c3ncnc4c3nc3n4CCCCC3)C2)c1 (stereo not given)	IL1B secr inh -54.4, HT1080 IDH1KD tx inconclusive, TDP1 cell noCPT inconclusive, DT40 TDP1 CPT inconclusive, ELG1 repair inh 18.3µM | ELG1 FLuc counter inactive | ELG1 Luc conf 14.1µM | ELG1-Luc MMS 22.3µM | ELG1 5FU viab inactive | ELG1 MMS cell inactive | Cell viab unstim inconclusive | FLuc enzyme inactive
CN1CCc2c(sc3nc(SCC(N)=O)n(-c4ccccc4)c(=O)c23)C1	none
COc1cccc2cc(C(=O)Nc3ccccc3C)/c(=N/NS(=O)(=O)c3ccccc3)oc12	none
Cc1ccc(C(=O)NCCc2c[nH]c3ccccc23)c(C)c1	ELG1 repair inh inconclusive
O=C(C1CCCN(c2ncnc3c2nc2n3CCCCC2)C1)N1CCN(c2ccccc2F)CC1 (stereo not given)	TDP1 cell noCPT 9.2µM, DT40 TDP1 CPT inconclusive, ELG1 repair inh 9.2µM | ELG1 FLuc counter inactive | ELG1 Luc conf 11.2µM | ELG1-Luc MMS 25µM | ELG1 5FU viab inactive | ELG1 MMS cell inactive | Cell viab unstim inconclusive | FLuc enzyme inactive
COc1ccc(CCNc2ncnc3sccc23)cc1OC	HT1080 IDH1KD tx inconclusive, TDP1 cell noCPT 0.291µM, DT40 TDP1 CPT 0.164µM, ELG1 repair inh 0.291µM, HT1080-NT tox inconclusive | ELG1 FLuc counter inactive | ELG1 Luc conf inconclusive | ELG1-Luc MMS 0.281µM | ELG1 5FU viab inactive | ELG1 MMS cell 0.397µM | Cell viab unstim inconclusive | FLuc enzyme inactive
CCn1c(=O)n(CC)c2cc(N)ccc21	ELG1 repair inh inconclusive
COc1cc(C(=O)OC2CSCC2NC(=O)c2ccccc2)cc(OC)c1OC (stereo not given)	TDP1 cell noCPT inconclusive, DT40 TDP1 CPT inconclusive, ELG1 repair inh 4.11µM | ELG1 Luc conf 9.96µM | ELG1-Luc MMS inactive | ELG1 5FU viab inconclusive | ELG1 MMS cell inconclusive | Cell viab unstim inconclusive
NC(=O)c1ccc(N2CCN(c3ccc(O)cc3)CC2)c([N+](=O)[O-])c1	TDP1 cell noCPT 16.4µM, DT40 TDP1 CPT inconclusive, ELG1 repair inh 4.11µM | ELG1 Luc conf 6.28µM | ELG1-Luc MMS inactive | ELG1 5FU viab inconclusive | ELG1 MMS cell inconclusive | Cell viab unstim inactive
CCC(C)NC(=O)Cn1ncc2c([nH]c3ccc(C)cc32)c1=O (stereo not given)	none (no result: IL1B secr inh, HT1080 IDH1KD tx, ELG1 repair inh, HT1080-NT tox)
O=C(c1ccc2c(=O)n(Cc3ccccc3Cl)c(=S)[nH]c2c1)N1CCOCC1	none
CCOC(=O)c1c(NC(=O)CC)sc2c1CCN(Cc1ccccc1)C2	TDP1 cell noCPT inconclusive, DT40 TDP1 CPT inconclusive
COc1cc(OC)c(C(=O)OCC(=O)NC23CC4CC(CC(C4)C2)C3)cc1OC	DT40 TDP1 CPT inconclusive
NC(=O)c1ccc(N2CCN(S(=O)(=O)c3ccccc3)CC2)c([N+](=O)[O-])c1	TDP1 cell noCPT 7.31µM, DT40 TDP1 CPT inconclusive, ELG1 repair inh 1.64µM | ELG1 Luc conf inconclusive | ELG1-Luc MMS 0.705µM | ELG1 5FU viab inactive | ELG1 MMS cell 0.791µM | Cell viab unstim inactive
COc1cc(NC(=O)C2CCCN(c3ncnc4c3nc3n4CCCCC3)C2)cc(OC)c1OC (stereo not given)	TDP1 cell noCPT inconclusive, DT40 TDP1 CPT inconclusive, ELG1 repair inh 1.83µM | ELG1 FLuc counter inactive | ELG1 Luc conf 4.45µM | ELG1-Luc MMS inactive | ELG1 5FU viab inconclusive | ELG1 MMS cell inactive | Cell viab unstim inactive | FLuc enzyme inactive
O=C(CSc1ncnc2sccc12)N1CCCCC1	ELG1 repair inh inconclusive | Cell viab unstim inactive
O=C(CC1OC(=O)c2ccccc21)Nc1cc(Cl)ccc1N1CCOCC1 (stereo not given)	TDP1 cell noCPT inconclusive, ELG1 repair inh 4.11µM | ELG1 Luc conf inconclusive | ELG1-Luc MMS inactive | ELG1 5FU viab inactive | ELG1 MMS cell inactive | Cell viab unstim inactive
Cc1cc(C(=O)NNc2ccc(F)cc2F)no1	HT1080 IDH1KD tx 5.17µM, ELG1 repair inh 4.11µM, HT1080-NT tox 3.66µM | ELG1 Luc conf inactive | ELG1-Luc MMS inactive | ELG1 5FU viab inactive | ELG1 MMS cell inactive | Cell viab unstim inactive
COc1cc2nc(NCC3CCCO3)n3nc(-c4cccnc4)nc3c2cc1OC (stereo not given)	TDP1 cell noCPT 20.6µM, DT40 TDP1 CPT 9.2µM, ELG1 repair inh 2.31µM | ELG1 Luc conf 3.97µM | ELG1-Luc MMS 17.7µM | ELG1 5FU viab inconclusive | ELG1 MMS cell inactive | Cell viab unstim inactive
O=C(NCc1ccc2c(c1)OCO2)c1ccc(Cl)c(S(=O)(=O)N2CCOCC2)c1	DT40 TDP1 CPT inconclusive
COc1ccc(C2=NN(C(=O)c3ccccc3)C(c3ccc(OC)c(OC)c3)C2)cc1OC (stereo not given)	IL1B secr inh inconclusive
O=C1c2cccc(OCc3ccc(F)cc3)c2CCN1Cc1ccccc1	IL1B secr inh -57.2, TDP1 cell noCPT inconclusive, DT40 TDP1 CPT inconclusive, ELG1 repair inh inconclusive | ELG1 Luc conf inconclusive | ELG1-Luc MMS 4.45µM | ELG1 5FU viab inactive | ELG1 MMS cell 6.28µM | Cell viab unstim inconclusive
